The record followed here is PubChem BioAssay.

SMILES strings stand for the structures. The source made the active and inactive calls. Unless noted, how the calls were made is not given here.

Assay [1] relates to Wnt5a (protein binding on small-molecule microarray). As to the kind of experiment: Wnt5a binders on small-molecule microarray, primary screen, biophysical, 635/667 nm fluorescence (AID 1142).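 Further: fluorescence read at 667 nm with signal to noise per printed feature.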 Particulars: 635 nm fluorescence, higher = more signal.
Assay [2] is described as follows: cell viability in Huh7 cells, primary screen, cytotoxicity control for HCV replication inhibitor project, CellTiter-Glo luminescence, basal, 48 h (AID 1143).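 Further: Huh7 hepatoma cells carrying a hepatitis C replication reporter with no stimulus; test concentration not given here.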 Particulars: Huh7 HCV replicon, higher = more signal, called active from +8 up or from −8 down. (Cellular ATP, detected with luciferase, serves as a proxy for viable cell number.)
A short description of assay [3]: P. aeruginosa biofilm formation inhibitors, primary screen, PAO1 strain, BacTiter-Glo luminescence, LB-PBS (AID 1144). As to conditions: 12 h, higher = more signal.
The nature of assay [4]: CREB reporter modulators without forskolin, primary screen, cell-based, PC12, CRE-LacZ reporter, unstimulated (AID 1145). Particulars: no forskolin, luminescence, 4.5 h, higher = more signal, called active from +8 up or from −8 down.
Assay [5] is described as follows: CREB reporter modulators under forskolin, primary screen, cell-based, PC12, CRE-LacZ reporter, forskolin-stimulated (AID 1146).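 Further: PC12 cells with 6xCRE LacZ reporter stimulated by forskolin 10 µM; beta-galactosidase reporter signal reflecting CREB driven transcription.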 Particulars: luminescence, 4.5 h, higher = more signal, called active from +8 up or from −8 down.
The target in assay [6] is Streptavidin (Streptomyces avidinii) (UniProt P22629). As to the kind of experiment: streptavidin binders on small-molecule microarray, primary screen, artefact control for SMM compound annotation, biophysical, 635/667 nm fluorescence (AID 1147).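 Further: signal reflects streptavidin binding to arrayed compounds as a control protein.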 As to conditions: streptavidin binding, higher = more signal.
Assay [7] in a line: small-molecule binders of probe aInhba, primary screen, biochemical, small-molecule microarray, 635/667 nm fluorescence (AID 1148).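 Further: score merges 667nm spot fluorescence with signal-to-noise for antibody binding to printed compounds.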 As to conditions: higher = more signal.
Assay [8] addresses Torsin-1A (Homo sapiens) (UniProt O14656). As to the kind of experiment: torsin A binders from cell lysate, primary screen, small-molecule microarray, wild-type, 635/667 nm (AID 1149). As to conditions: COS7 hTOR1A-WT lysate, 635 nm fluorescence, higher = more signal.
Assay [9] shares this target. As to the kind of experiment: small-molecule binders of mutant TOR1A in lysate, primary screen, cell lysate, small-molecule microarray, COS7 lysate, 635/667 nm fluorescence (AID 1150).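 Further: score pools 667 nm emission and signal to noise measuring lysate protein binding.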 Particulars: COS7 hTOR1A mutant lysate, 635 nm fluorescence, higher = more signal.
Assay [10] deals with Sonic hedgehog protein (Shh). As to the kind of experiment: small-molecule binders of Shh protein, primary screen, biochemical, small-molecule microarray, 635/667 nm fluorescence (AID 1151).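 Further: Shh protein binding to compounds spotted on small-molecule microarray slides; score combines spot fluorescence intensity with signal-to-noise across triplicate slides.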 As to conditions: small-molecule microarray binding, 635 nm fluorescence; higher = more signal.
Assay [11] in a line: E. coli DRC41 culture turbidity changes, primary screen, E. coli filamentation inducer project, strain DRC41, OD650, 48 h (AID 1152).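 Further: E. coli MC1000 strain DRC41 lacking acrAB efflux pump and sulA.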 Particulars: E. coli DRC41 (acrAB sulA), higher = more signal, called active from +8 up or from −8 down.
Assay [12] can be described thus: small-molecule binders of probe aLefty1, primary screen, biochemical, small-molecule microarray, 635/667 nm fluorescence (AID 1153).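 Further: score merges spot fluorescence with signal-to-noise ratio from the scanned slide images.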 As to conditions: higher = more signal.
Assay [13] in a line: PSAC antagonists in infected red cells, primary screen, cell-based, P. falciparum Indochina, OD700, 1 h (AID 1154). As to conditions: P. falciparum Indochina infected RBC osmotic lysis, higher = more signal, called active from +8 up or from −8 down.
Assay [14] is described as follows: PSAC antagonists in infected red cells, primary screen, cell-based, P. falciparum Indochina, OD700, 2 h (AID 1155).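 Further: lysis reports solute entry through the parasite surface anion channel PSAC; channel blockers reduce lysis of infected cells.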 Particulars: P. falciparum Indochina infected erythrocytes, osmotic lysis OD700; higher = more signal, called active from +8 up or from −8 down.
Assay [15] in a line: osmotic lysis modulators in infected erythrocytes, primary screen, PSAC antagonist project, cell-based, P. falciparum Indochina, OD700, 3 h (AID 1156). As to conditions: higher = more signal, called active from +8 up or from −8 down.
Assay [16] is described as follows: PSAC antagonists in infected red cells, primary screen, cell-based, P. falciparum Indochina, OD700, 18 h (AID 1157). Particulars: P. falciparum Indochina infected erythrocytes, osmotic lysis OD700, 18 h; higher = more signal, called active from +8 up or from −8 down.
A short description of assay [17]: modulators of S6 phosphorylation in cells, primary screen, cell-based, A549, cytoblot, luminescence, serum-stimulated (AID 1158).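 Further: serum-stimulated A549 lung adenocarcinoma cells; signal is phosphorylated S6 detected by cytoblot immunostaining with HRP secondary.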 Particulars: A549 phospho-S6 cytoblot, 5 h, higher = more signal.
In assay [18] the target is NADPH oxidase 2 (Homo sapiens) (UniProt P04839). As to the kind of experiment: NOX2-dependent H2O2 signal modulators, primary screen, NOX inhibitor project, cell-based, HEK293-NOX2, PMA-stimulated, Amplex Red fluorescence (AID 1159). Further: test concentration not given here. As to conditions: 45 min, higher = more signal, called active from +8 up or from −8 down.
The target in assay [19] is NADPH oxidase 4 (Homo sapiens) (UniProt Q9NPH5). The experiment in a line: NOX4-dependent H2O2 signal modulators, primary screen, NOX inhibitor project, cell-based, HEK293-NOX4, tetracycline-induced, Amplex Red fluorescence (AID 1160). As to conditions: 45 min, higher = more signal, called active from +8 up or from −8 down.
In assay [20] the target is NADPH oxidase 5 (Homo sapiens) (UniProt Q96PH1). The experiment in a line: NOX5-dependent H2O2 signal modulators, primary screen, NOX inhibitor project, cell-based, HEK293-NOX5, Amplex Red fluorescence (AID 1161). As to conditions: HEK293-NOX5, ionomycin, 45 min, higher = more signal.
Chain of NADPH oxidase 5 (Homo sapiens) (Q96PH1 whole entry, looked up): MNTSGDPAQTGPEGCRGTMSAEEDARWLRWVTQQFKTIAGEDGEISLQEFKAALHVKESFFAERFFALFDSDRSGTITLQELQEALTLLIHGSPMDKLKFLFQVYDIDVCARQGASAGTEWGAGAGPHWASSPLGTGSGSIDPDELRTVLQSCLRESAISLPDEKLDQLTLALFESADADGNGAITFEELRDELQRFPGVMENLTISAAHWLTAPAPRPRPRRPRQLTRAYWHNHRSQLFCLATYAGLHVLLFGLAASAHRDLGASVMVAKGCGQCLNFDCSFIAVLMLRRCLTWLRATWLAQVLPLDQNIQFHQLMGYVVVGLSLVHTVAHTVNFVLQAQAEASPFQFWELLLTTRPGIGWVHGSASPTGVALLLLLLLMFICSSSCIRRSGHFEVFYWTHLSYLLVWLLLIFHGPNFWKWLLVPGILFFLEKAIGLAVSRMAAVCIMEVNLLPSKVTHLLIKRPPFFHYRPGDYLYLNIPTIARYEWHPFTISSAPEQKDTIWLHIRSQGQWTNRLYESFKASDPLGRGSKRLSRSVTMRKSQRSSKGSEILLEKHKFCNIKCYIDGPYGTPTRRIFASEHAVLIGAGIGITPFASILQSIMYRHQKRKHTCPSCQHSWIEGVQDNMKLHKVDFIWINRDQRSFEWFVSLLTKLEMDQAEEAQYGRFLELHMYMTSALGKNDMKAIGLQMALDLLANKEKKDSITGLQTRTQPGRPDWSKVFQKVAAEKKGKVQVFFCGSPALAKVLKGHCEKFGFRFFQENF

Chain of NADPH oxidase 2 (Homo sapiens) (P04839 whole entry, looked up): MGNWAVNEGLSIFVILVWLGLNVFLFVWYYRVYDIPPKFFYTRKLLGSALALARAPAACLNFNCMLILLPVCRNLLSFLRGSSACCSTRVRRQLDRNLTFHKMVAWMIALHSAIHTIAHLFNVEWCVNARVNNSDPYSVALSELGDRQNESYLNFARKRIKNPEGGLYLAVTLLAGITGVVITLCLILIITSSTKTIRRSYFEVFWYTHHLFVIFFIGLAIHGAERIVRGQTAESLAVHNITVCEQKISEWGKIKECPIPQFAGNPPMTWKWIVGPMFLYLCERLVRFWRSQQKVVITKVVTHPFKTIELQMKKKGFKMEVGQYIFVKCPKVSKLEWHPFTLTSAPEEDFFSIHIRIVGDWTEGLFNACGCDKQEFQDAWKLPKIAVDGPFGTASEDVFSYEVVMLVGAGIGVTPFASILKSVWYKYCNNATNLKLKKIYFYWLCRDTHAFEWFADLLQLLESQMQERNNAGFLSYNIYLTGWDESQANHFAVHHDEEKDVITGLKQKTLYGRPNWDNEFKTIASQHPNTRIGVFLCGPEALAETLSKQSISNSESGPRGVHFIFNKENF
Chain of NADPH oxidase 4 (Homo sapiens) (Q9NPH5 whole entry, looked up): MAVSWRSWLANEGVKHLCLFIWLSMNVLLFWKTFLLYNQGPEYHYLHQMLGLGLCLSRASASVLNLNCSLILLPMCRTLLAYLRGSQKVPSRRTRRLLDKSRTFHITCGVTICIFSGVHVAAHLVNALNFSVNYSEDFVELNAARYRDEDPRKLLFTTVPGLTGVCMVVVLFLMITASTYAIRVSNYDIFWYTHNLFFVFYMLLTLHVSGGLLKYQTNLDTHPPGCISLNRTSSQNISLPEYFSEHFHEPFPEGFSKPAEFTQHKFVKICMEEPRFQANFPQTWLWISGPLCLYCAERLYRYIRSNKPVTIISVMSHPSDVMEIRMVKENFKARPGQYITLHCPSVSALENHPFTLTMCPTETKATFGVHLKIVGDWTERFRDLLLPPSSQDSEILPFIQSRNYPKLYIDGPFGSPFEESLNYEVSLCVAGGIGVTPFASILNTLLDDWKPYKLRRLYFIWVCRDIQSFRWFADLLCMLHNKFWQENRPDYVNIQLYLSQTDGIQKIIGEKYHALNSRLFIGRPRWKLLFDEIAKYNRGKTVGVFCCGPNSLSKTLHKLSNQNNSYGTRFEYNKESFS
Chain of Streptavidin (Streptomyces avidinii) (P22629 whole entry, looked up): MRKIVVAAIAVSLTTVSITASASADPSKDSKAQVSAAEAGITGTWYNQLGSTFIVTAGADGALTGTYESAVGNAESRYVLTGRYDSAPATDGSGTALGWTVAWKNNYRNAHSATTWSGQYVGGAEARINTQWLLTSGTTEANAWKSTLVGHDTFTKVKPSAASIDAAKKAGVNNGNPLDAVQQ
Chain of Torsin-1A (Homo sapiens) (O14656 whole entry, looked up): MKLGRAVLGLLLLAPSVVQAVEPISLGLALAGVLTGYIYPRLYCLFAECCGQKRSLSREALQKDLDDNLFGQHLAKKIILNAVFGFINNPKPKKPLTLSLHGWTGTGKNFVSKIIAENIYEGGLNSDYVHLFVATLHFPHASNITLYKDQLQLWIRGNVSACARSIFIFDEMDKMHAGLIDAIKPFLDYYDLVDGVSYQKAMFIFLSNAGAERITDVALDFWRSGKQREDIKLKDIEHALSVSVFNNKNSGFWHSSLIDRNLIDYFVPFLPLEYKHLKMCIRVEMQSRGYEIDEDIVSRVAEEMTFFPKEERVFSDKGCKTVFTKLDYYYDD

As to `O=C(O)[C@@H]1[C@@H]2C(=O)N(c3ccccc3)C(=O)[C@@H]2C[C@@H]1Sc1ccccc1`, the composite z-score in [1] is -0.129; in assay [6], -0.237; in [7], -0.389; in the assay with Torsin-1A (Homo sapiens) [8], -0.402; in the assay with Torsin-1A (Homo sapiens) [9], -1.03; in assay [10] it was -1.45. The molecule also displayed a composite z-score in [12] of -0.0573. Moreover, the z-score in assay [2] is 0.739 (inactive); in assay [3], 0.956 (inactive); in assay [4], 0.379 (inactive); in assay [5], 0.774 (inactive); in [11], -1.52 (inactive); in assay [13], 0.919 (inactive). The z-score in assay [14] is 0.544 (inactive); in assay [15], 0.0175 (inactive); in [16], 0.631 (inactive); in assay [17] it was -0.381; in assay [18] it was 0.312 (inactive); in assay [19], -0.541 (inactive). The molecule also returned a z-score in [20] of -0.295.
On to `O=C(NCc1ccc(F)cc1)[C@H]1C[C@H]2C(=O)NCC(=O)N2[C@H]1c1ccc(O)cc1`, for which the composite z-score in [1] was 0.205; in [6], -0.311; in assay [7], 0.177; with Torsin-1A (Homo sapiens) [8] it was 0.134; with Torsin-1A (Homo sapiens) [9], 1.82; in assay [10], 1.69. For the same molecule, the composite z-score in [12] came to 0.239. The z-score in [2] is -0.764 (inactive); in assay [3], 0.3 (inactive); in [4], 0.0124 (inactive); in [5] it was -0.0067 (inactive); in assay [11], 0.357 (inactive); in assay [13], 1.11 (inactive). The z-score was 0.285 (inactive) in [14]; -2.04 (inactive) in [15]; 0.4 (inactive) in assay [16]; -0.337 in [17]; 0.992 (inactive) in assay [18]; 0.558 (inactive) in [19]. For the same molecule, the z-score in assay [20] was determined as 0.693.
For the molecule `CCOC(=O)C1=CC[C@@H](c2ccccc2F)N(S(=O)(=O)c2ccc(C)cc2)[C@H]1c1ccccc1`, the composite z-score in assay [1] is 0.483; in assay [6], 0.872; in assay [7] it was -0.045; with Torsin-1A (Homo sapiens) [8], 0.263; with Torsin-1A (Homo sapiens) [9], 0.388; in [10], 0.649. In [12], this molecule returned a composite z-score of -0.0544. For the same molecule, the z-score in assay [2] was -3.92 (inactive); in assay [3], 0.0947 (inactive); in assay [4] it was 0.827 (inactive); in [5] it was 0.649 (inactive); in assay [11], -1.33 (inactive); in assay [13], 0.353 (inactive). For the same molecule, the z-score in assay [14] was 1.17 (inactive); in assay [15], 0.0175 (inactive); in assay [16], 0.338 (inactive); in assay [17], -0.445; in assay [18] it was 0.941 (inactive); in [19], 0.6 (inactive). Further, the z-score in assay [20] is 2.18.
`Cc1ccc(C(C)CC(O)C2C=CC3C(=O)N(c4ccccc4)C(=O)C3N2Nc2ccccc2)o1` (stereo not given): the composite z-score is 0.158 in assay [1]; 1.19 in assay [6]; 0.0792 in assay [7]; 0.145 with Torsin-1A (Homo sapiens) [8]; 1.11 with Torsin-1A (Homo sapiens) [9]; -0.125 in assay [10]. In [12], the composite z-score amounted to 0.738. Moreover, the z-score in assay [2] is -2.95 (inactive); in assay [3], -0.443 (inactive); in assay [4], 0.636 (inactive); in assay [5] it was 0.367 (inactive); in assay [11], -1.13 (inactive); in assay [13] it was 4.07 (inactive). Further, the z-score in assay [14] was 1 (inactive); in assay [15], -0.0498 (inactive); in assay [16] it was -0.374 (inactive); in assay [17], 2.07; in assay [18] it was -3.07 (inactive); in [19], -5.71 (inactive). This molecule had a z-score in [20] of -4.91.
Take `CCCCC(CC)C(O)C1C=CC2C(=O)N(c3ccccc3)C(=O)C2N1Nc1ccc(C#N)cc1` (stereo not given): the composite z-score in assay [1] was 0.648; in assay [6], 1.18; in assay [7] it was 0.722; with Torsin-1A (Homo sapiens) [8], -0.064; in the assay with Torsin-1A (Homo sapiens) [9] it was 0.68; in assay [10], -0.387. The molecule also gave a composite z-score in assay [12] of 0.834. Besides, the z-score is 0.308 (inactive) in assay [2]; -1.55 (inactive) in assay [3]; 0.819 (inactive) in assay [4]; 0.176 (inactive) in assay [5]; 0.344 (inactive) in [11]; 9.85 (active) in assay [13]. Further, the z-score in assay [14] is 2.68 (inactive); in [15] it was 1.89 (inactive); in [16] it was 1.54 (inactive); in assay [17], -0.423; in assay [18] it was 0.414 (inactive); in assay [19] it was -2.2 (inactive). This molecule also came in with a z-score in assay [20] of -1.91.
